Laboratory results reported in PubChem BioAssay AID488857 (Sanford-Burnham Center for Chemical Genomics, 2010).
Screen size: about 1,400 compounds; about 560 (40%) were called active.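 How the source made its calls: active means mean inhibition over duplicate tests at 10 µM above 50%; inactive means the rest.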 So high a share suggests a set chosen from earlier hits. Some of the results follow.

Assay: ASC/caspase-1 reporter retest in S. cerevisiae at one dose, specificity check for NALP1 project (AID 488857)
Conditions: S. cerevisiae ASC/Caspase-1, beta-galactosidase luminescence, 24 h; at 10 µM; hits give high values

inhibition, active:
CC(C)N1CCC2(CC1)N=C(c1ccc3c(c1)OCO3)CC(c1cc(Cl)ccc1O)N2 (stereo not drawn) 74.5%
O=C(CC(O)(C(F)(F)F)C(F)(F)F)Nc1ccc(Cl)c(Cl)c1 97%
Cc1ccc2c(Cl)c(C)c(N3CCCCC3)nc2n1 74.8%
Cc1cccc2sc(N(CCCN(C)C)C(=O)CCS(=O)(=O)c3ccccc3)nc12 71.3%
Clc1ccc2c(N/N=C/c3cccc(Br)c3)ccnc2c1 57%
O=C(Nc1ccc(Cl)c(Cl)c1)Oc1ccc(NC(=O)c2ccco2)cc1 54.6%
Cc1cc(Cl)c(OCCOCCN2CCC(C)CC2)c(Br)c1 53.7%
COC(=O)c1cccc(NC(=O)/C=C/c2ccc3c(c2)OCO3)c1 77.6%
COc1ccc(Nc2ccnc(Nc3ccc(OC)cc3)n2)cc1 64.2%
Cc1ccc(OCCCCN(C)Cc2ccccc2)c(Br)c1 54.8%
CN1c2ccccc2Sc2cc(N)ccc21 87.7%
O=C(/C=C/c1ccccc1)/C=C/c1ccccc1 54.5%
Cc1ccc(C(=O)c2c(NC(=O)c3ccncc3)sc3c2CCCC3)cc1 58.1%
CC(C)(C)c1ccc(/C=C/C(=O)c2ccc(NC3=NCCCS3)cc2)cc1 53.1%
COc1ccccc1OCC(=O)NCCSCc1ccc(Cl)cc1 64.2%
O=S(=O)(NC1CCCCC1)c1ccc(F)c2ccccc12 57.7%
CN(Cc1ccccc1)c1ncnc2c1cnn2-c1ccccc1 66.2%
c1ccc2c(Nc3nc(N4CCOCC4)c4ccccc4n3)cccc2c1 95%
COc1ccc(CC2(C)OC(c3ccc(C)cc3)=NN2C(C)=O)cc1 (stereo not drawn) 59%
Cc1ccc(-c2nc3cnccn3c2Nc2c(C)cccc2C)o1 54.5%
CCN(CC)c1ccc(N=Cc2ccc([N+](=O)[O-])o2)cc1 69.8%
CNc1nc(SCc2ccccc2Cl)nc2c1CCCC2 97.2%
COc1ccc(C(=O)O/N=C(\N)Cc2ccc(Cl)cc2Cl)cc1OC 72.4%
O=C(CSCc1cccc(Cl)c1)Nc1ccccc1-c1ccccc1 62.6%
O=C(CSc1nc(-c2ccccc2)cs1)Nc1cccc([N+](=O)[O-])c1 75.8%
COc1ccc(OCCCC(=O)Oc2ccc(OC)cc2)cc1 50.5%
Cc1[nH][nH]c(=O)c1C(c1c(C)[nH][nH]c1=O)c1cn(Cc2ccc(Cl)c(Cl)c2)c2ccccc12 61.2%
O=C(Nc1nccs1)c1sc2ccccc2c1Cl 80.7%
O=C(Nc1cccc(-c2nc3ncccc3o2)c1)c1cc2ccccc2o1 61.8%
Cc1ccc(S(=O)(=O)c2nc(Nc3ccccc3)sc2Cl)cc1 69.3%
COc1cc(/C=C/C(=O)c2ccc(Cl)s2)cc(OC)c1O 63.6%
Cc1ccc(NC(=O)CSC2=Nc3ccccc3C3CC=NN23)c(C)c1 (stereo not drawn) 56.6%
Brc1cccc(OCCCCN2CCCCC2)c1 53.8%
N/C(Cc1ccc([N+](=O)[O-])cc1)=N\OC(=O)c1ccccc1Br 71%
Cc1cccc(/C=C/C(=O)c2ccc(NC3=NCCCS3)cc2)c1 60.4%
Nc1nc(-c2ccc(Oc3ccccc3)cc2)cs1 99.7%
COc1ccc2c(c1)CC/C(=C/c1ccco1)C2=O 68.5%
Cc1ccc(-n2c(Cl)c(Cl)nc(Cl)c2=O)cc1 100%
O=C1S/C(=C\c2ccc(N3CCOCC3)o2)C(=O)N1c1ccccc1 56.8%
O=C(C[n+]1ccc(C(=O)N/N=C/c2ccc(OCc3ccccc3)cc2)cc1)c1ccccc1 54.6%
COC(=O)c1cc(=O)n(-c2ccccc2)c(=Nc2ccccc2)s1 61.7%
COc1cc(OC)nc(-n2ncc(Br)c(Br)c2=O)n1 51.4%

inhibition, inactive:
COc1cc(/C=C/C(=O)Nc2ccc(C)cc2)cc(OC)c1OC 46.8%
O=[N+]([O-])/C(C(=C(Cl)Cl)N1CCN(Cc2ccccc2)CC1)=C1\NCCN1Cc1ccc(Cl)nc1 41.5%
Oc1oc(-c2ccccc2)nc1C=Nc1cccc2ccccc12 32.5%
CCCCNCCOCCOc1ccc(Cl)cc1Br 49%
CCOC(=O)c1cc(-c2ccccc2)n(CC(=O)Nc2ccc(OC)c(OC)c2)c1C 37.5%
O=[N+]([O-])c1ccc(N2CCN(C(=S)Nc3ccccc3)CC2)cc1 35.5%
OCCNc1c2ccccc2nc2c(F)c(F)c(F)c(F)c12 23.1%
Cc1cccc(N2Cc3ccccc3C2=NC(=O)c2ccc(Cl)nc2)c1 28.3%
COc1cccc(C2c3c(-c4ccccc4O)n[nH]c3C(=O)N2Cc2ccco2)c1 (stereo not drawn) 47.1%
COc1cc(Br)cc(C=Nc2cccc(C(F)(F)F)c2)c1O 30%
CCC(=O)N(Cc1cc2c(C)ccc(C)c2[nH]c1=O)C1CCCCC1 36.8%
O=S(=O)(Nc1ccncc1Cl)c1ccccc1 25.1%
O=C(Cc1ccc(Cl)cc1)Oc1cccc2cccnc12 29.8%
Cn1c(SCC(=O)NC(c2ccccc2)c2ccccc2)nnc1-c1cccs1 35.6%
CC(/C=N/NC(=O)CCn1nnc2ccccc21)=C\c1ccccc1 42.8%
CC(C)c1ccc(CN2CCN(C(=O)CCl)CC2)cc1 35.6%
CCOC(=O)/C=C/C(=O)Nc1nccs1 47.1%
COc1ccc(N(C)C2=NS(=O)(=O)c3ccccc32)cc1 29.7%
CCc1cccc(OCCN2CCCC2)c1 41.1%
Cc1ccc(Cn2nnnc2CN2CCC(c3nc4ccc(Cl)cc4[nH]3)CC2)cc1 31.4%
O=C(CCl)Nc1nc(-c2ccco2)c(-c2ccco2)s1 26.5%
Cc1cc(C)cc(NS(=O)(=O)c2ccc(NC(=O)C3CCCCC3C(=O)O)cc2)c1 (stereo not drawn) 26.8%
CC(C)Cc1nnc(NC(=O)CSc2nc(N)cc(=O)[nH]2)s1 25.6%
Cc1ccc(S(=O)(=O)NC2=NCN(CCOC(=O)c3ccc([N+](=O)[O-])cc3)CN2)cc1 14.1%
CCOc1cc(C(=O)OCC(=O)Nc2ncc(Cl)c(C)c2Cl)ccc1OCC(=O)N1CCOCC1 33.8%
O=C1c2ccccc2C(O)N1c1cccnc1 (stereo not drawn) 23.4%
CCNc1c(C(=O)O)ccc2c1C(=O)c1ccccc1C2=O 39.5%
O=C(/C=C/c1cccs1)c1cc(Br)ccc1OC(=O)N1CCOCC1 45.4%
CCn1c(C)[n+](CC(O)COCC2CC=CCC2)c2ccccc21 (stereo not drawn) 41.3%
CN1C/C(=C/c2ccncc2)C(=O)/C(=C/c2ccncc2)C1 26.9%
O=C(CSc1ncn[nH]1)NC12CC3CC(CC(C3)C1)C2 19.1%
CCn1ncc([N+](=O)[O-])c1C(=O)Nc1ccc(C(=O)N2CCCCC2)cc1 43.9%
COc1ccccc1N1CCN(CCCCCCOc2ccc(F)cc2)CC1 49.6%
COc1ccc(CN2CC(C(=O)NCCN3CCN(c4ccccc4F)CC3)CC2=O)cc1 (stereo not drawn) 29.6%
Cc1noc2ncc(C(=O)c3cc(F)ccc3O)cc12 27.6%
COc1ccc(NC(=S)N(C(C)C)C2CCN(C(C)C)CC2)cc1Cl 25.9%
O=C(O)c1ccccc1SC1CC(=O)N(c2ccccc2)C1=O (stereo not drawn) 34.5%
COc1ccc(C2=C/C(=C/c3cccnc3)C(=O)O2)cc1OC 28.8%
CCc1ccc(OCCCC(=O)Nc2cccc(C(=O)O)c2)cc1 39.6%
C/C(=N\N1CCN(c2ccc(Cl)cc2)CC1)c1ccco1 36.9%
COc1ccc(C(=O)Nc2ccc(S(=O)(=O)Nc3nccc(C)n3)cc2)cc1OC 35.9%
O=C(NCC1CCCO1)C(c1cccs1)N(Cc1cccs1)C(=O)Cn1nnc(-c2cccs2)n1 (stereo not drawn) 39.1%
CCCn1nc(NC(=O)c2ccccn2)c2cc3cc(C)ccc3nc21 16.4%
O=C(COC(=O)c1ccc(-c2ccc([N+](=O)[O-])cc2)o1)NC(=O)NC1CCCCC1 46.6%
Cc1nc2c(=O)n(C)c(=O)n(C)c2nc1Cl 25.6%
CCOC(=O)C1CCCN(C2CC(=O)N(c3cccc(C(F)(F)F)c3)C2=O)C1 (stereo not drawn) 42.8%
CC1CCCC(C)N1C(=O)CN1CCN(c2nc(-c3ccc(F)cc3)cs2)CC1 (stereo not drawn) 44.5%
CC(=O)OCC(=O)[C@H]1CC[C@H]2[C@@H]3CC=C4C[C@@H](O)CC[C@]4(C)[C@H]3CC[C@]12C 32.5%
NC(=O)c1ncc(C(F)(F)F)cc1Oc1ccc(C(F)(F)F)cc1 42.5%
Cc1ccccc1OCC(=O)Nc1cccc(N(C)S(C)(=O)=O)c1 34.6%
CN(C)C(=N)c1n[nH]nc1SCc1ccccc1 27.9%
c1ccc(CCNc2nc(-c3cccnc3)cs2)cc1 45%
O=C(O)Cn1nc(-c2ccccc2)oc1=O 20.1%
COc1ccc(CCn2c(C(C)C)nc3c(c(=O)c4ccccc4n3C)c2=O)cc1 28%
CCc1ccc(C(=O)NC(CC(C)C)C(=O)O)cc1 (stereo not drawn) 46.8%
COc1cc(C2Nc3ccccc3C(=O)N2c2ccccc2)ccc1O (stereo not drawn) 15.1%
Cc1ccc(NC(=O)/C=C\C(=O)NCC(=O)O)cc1C 39%
Cc1ccc(NC2(C#N)C(=O)Nc3ccccc32)cc1 (stereo not drawn) 38.2%
CCOC(=O)C[N+](CC)(CC)CC#Cc1ccccc1 5.45%
Cc1cc(C)c(S(=O)(=O)Nc2cc(SCC(=O)O)c(O)c3ccccc23)cc1C 17.9%
O=S(=O)(CC12C3C4C5C1C2C(Br)(C43)C51OCCO1)c1ccccc1 (stereo not drawn) 38.5%
